In the supplement of paper PMC6555819:

What was measured:
Assay in all cases: PBM binding z-score (relative to random genomic background probes); higher = stronger binding; sequences stand for … in GC…GCGATTGACAGCGTAGAATGAAGG
[1] = system: FXR:RXRa (NR concentration 270 nM, RXRa partner concentration 90 nM)
Procedure, shortened: (§1)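 On custom Agilent 4×180K arrays, double-stranded probes with 34-nt variable regions carried direct-repeat seeds, single-nucleotide variants, half-site ablations or random human genomic background. Ligand-free nuclear receptor dimers were applied for 1 h, and binding was read with antibodies against each partner (one per run). Binding z-scores come from regression-normalized fluorescence, with the random background probes as reference.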

[2] = system: LXRa:RXRa (NR concentration 270 nM, RXRa partner concentration 90 nM)
Procedure, shortened: as §1

[3] = system: LXRa homodimer (NR concentration 270 nM)
Procedure, shortened: as §1

[4] = system: LXRb:RXRa (NR concentration 270 nM, RXRa partner concentration 90 nM)
Procedure, shortened: as §1

[5] = system: LXRb homodimer (NR concentration 270 nM)
Procedure, shortened: as §1

[6] = system: PPARa:RXRa (NR concentration 270 nM, RXRa partner concentration 90 nM)
Procedure, shortened: as §1

[7] = system: PPARg:RXRa (NR concentration 180 nM, RXRa partner concentration 90 nM)
Procedure, shortened: as §1

[8] = system: PPARg:RXRa 270nM:90nM, anti-RXR (NR concentration 270 nM, RXRa partner concentration 90 nM)
Procedure, shortened: as §1

[9] = system: PPARg:RXRa 30nM:10nM, anti-RXR (NR concentration 30 nM, RXRa partner concentration 10 nM)
Procedure, shortened: as §1

[10] = system: PPARg:RXRa 90nM:30nM, anti-RXR (NR concentration 90 nM, RXRa partner concentration 30 nM)
Procedure, shortened: as §1

[11] = system: PPARg:RXRa DBDmut IVT, anti-RXR (DBD mutation: RXRa K156A/R161A, NR concentration 270 nM, RXRa partner concentration 90 nM)
Procedure, shortened: as §1

[12] = system: PPARg:RXRa IVT, anti-PPARg (NR concentration 270 nM, RXRa partner concentration 90 nM)
Procedure, shortened: as §1

[13] = system: PPARg DBDmut:RXRa IVT, anti-PPARg (DBD mutation: PPARg1 K132A/R137A, NR concentration 270 nM, RXRa partner concentration 90 nM)
Procedure, shortened: as §1

[14] = system: PPARg DBDmut IVT, anti-PPARg (DBD mutation: PPARg1 K132A/R137A, NR concentration 270 nM)
Procedure, shortened: as §1

[15] = system: PPARg homodimer (NR concentration 180 nM)
Procedure, shortened: as §1

[16] = system: PXR:RXRa (NR concentration 270 nM, RXRa partner concentration 90 nM)
Procedure, shortened: as §1

[17] = system: PXR homodimer (NR concentration 270 nM)
Procedure, shortened: as §1

[18] = system: RARa:RXR (NR concentration 270 nM, RXRa partner concentration 90 nM)
Procedure, shortened: as §1

[19] = system: RARa homodimer (NR concentration 270 nM)
Procedure, shortened: as §1

[20] = system: RARb:RXRa (NR concentration 270 nM, RXRa partner concentration 90 nM)
Procedure, shortened: as §1

Row | Sequence | PBM binding z-score [1] | PBM binding z-score [2] | PBM binding z-score [3] | PBM binding z-score [4] | PBM binding z-score [5] | PBM binding z-score [6] | PBM binding z-score [7] | PBM binding z-score [8] | PBM binding z-score [9] | PBM binding z-score [10] | PBM binding z-score [11] | PBM binding z-score [12] | PBM binding z-score [13] | PBM binding z-score [14] | PBM binding z-score [15] | PBM binding z-score [16] | PBM binding z-score [17] | PBM binding z-score [18] | PBM binding z-score [19] | PBM binding z-score [20]
1 | TCAGACAAGTGAAGGTAACTCAGGTACGCAGTCG | 0.55 | 1.36 | -0.177 | 0.561 | -0.499 | 0.902 | 0.548 | 2.26 | 3.99 | 2.94 | 2.07 | 0.111 | 0.0158 | -0.174 | -0.105 | 0.509 | -0.105 | 0.807 | -0.0772 | 0.197
2 | ATCTCCAGGTAAGACTCAGTTCAGTGAAGAACGC | 0.579 | 0.595 | 0.65 | 0.641 | 0.696 | 0.265 | 0.0991 | 0.41 | 0.426 | 0.596 | 0.285 | 0.513 | 0.311 | 1.43 | 1.51 | 1.38 | 1.36 | 0.454 | 0.892 | 0.446
3 | GCTATTAGTTGAAAGAGCAACCGAATGATTCTCG | -0.368 | -0.335 | -0.0598 | -0.509 | -0.535 | 0.321 | 0.704 | 1.95 | 0.137 | 1.51 | 0.238 | -0.404 | 0.37 | 0.517 | 0.13 | -0.39 | -0.276 | -0.118 | 0.294 | -0.146
4 | AATACAGGGTCAGTAGGCCAGAGTAGGTACGAAT | 3.97 | 3.63 | 0.625 | 2.61 | 0.737 | 4.47 | 5.91 | 5.01 | 1.93 | 3.86 | 3.22 | 4.8 | 1.82 | 0.929 | 1.97 | 1.86 | 0.246 | 2.94 | 1.18 | 3.92
5 | TCTAGTTGGCCACGGAGGTCACACACGACGGGTA | 2.71 | 2.79 | 1.39 | 3.2 | 0.0016 | 3.68 | 2.32 | 2.96 | 2.82 | 2.84 | 1.59 | 2.78 | 1.61 | 0.255 | 2.19 | 4.03 | 0.788 | 3.94 | 0.587 | 3.35
6 | TCATATAGGTAAAGGTGAAAGTTGAACGATATGA | 1.54 | 1.75 | 0.158 | 1.89 | -0.399 | 4.3 | 5.92 | 5.66 | 5.22 | 5.99 | 4 | 4.73 | 1.52 | 1.41 | 1.62 | 2.3 | 0.333 | 3.46 | 0.78 | 2.25
7 | TGTCAAAGTTCAAAGGTAACGCAAGTATCCACAC | 7.39 | 6.39 | 4.52 | 4.83 | 1.75 | 6.18 | 9.31 | 8.11 | 5.51 | 7.89 | 0.302 | 4.95 | 0.987 | 0.888 | 3.82 | 6.07 | 4.47 | 7.09 | 1.84 | 5.19
8 | CATCCAGGGTCAGCTAGGCCAGAGTAGGGACGGC | 4.57 | 3.12 | -0.152 | 2.1 | 0.239 | 4.34 | 2.97 | 3.3 | 0.549 | 1.89 | 0.695 | 2.52 | 0.576 | 0.124 | 1.54 | 2.31 | -0.182 | 3.25 | 0.407 | 4.03
9 | CCGACTAGGGCAAGGTTACCATAACGCACAGCCA | 0.299 | 0.666 | -0.117 | 0.701 | -1.03 | 1.93 | 3.55 | 3.99 | 1.61 | 3.28 | 4.54 | 4.32 | -0.62 | -0.559 | 1.27 | 0.169 | -0.069 | 0.801 | 0.218 | 1.91
10 | TCGAGTAGGTTAGTCGGGGCATTCCGCCAACATA | 0.02 | 0.121 | -0.495 | 0.444 | -0.721 | 0.661 | -0.328 | 0.877 | 1.07 | 0.912 | 2.34 | 2 | -0.206 | -0.88 | -0.0815 | 0.0285 | -0.57 | 0.175 | -0.691 | 0.585
11 | CTCGAAAGGTCGTGCTCAGCTGAGTATACCAAAC | 4.95 | 3.96 | -0.247 | 3.26 | 0.329 | 4.67 | 2.52 | 3.89 | 0.929 | 2.38 | 0.87 | 1.49 | 0.246 | 0.618 | 1.59 | 2.99 | -0.206 | 3.49 | 0.13 | 3.72
12 | CCTTACGGGTCACTGACAGGTTATAGCTTTTGGA | 4.62 | 4.13 | 0.331 | 3.35 | -0.0774 | 4.88 | 3.89 | 4.21 | 1.73 | 3.06 | 3.62 | 3.94 | -0.188 | -0.142 | 1.82 | 3.38 | -0.201 | 4.13 | 0.634 | 3.74
13 | CCTTGGAGGACAACAGGAGGTCAGAGCTGCCAGA | 1.03 | 2.19 | 2.44 | 1.58 | -0.284 | 2.26 | 0.731 | 0.64 | 0.153 | 0.077 | 1.07 | 1.27 | -1.18 | -0.193 | 1.41 | 1.97 | 0.462 | 2.33 | 0.276 | 2.83
14 | TAGCCCAGGTCATGGGCCAGTATACCACGCGAAC | 5.49 | 3.68 | 0.403 | 2.34 | -0.434 | 4.31 | 3.87 | 3.37 | 0.448 | 2.04 | 0.271 | 2.71 | 0.391 | -0.431 | 0.53 | 2.24 | -0.39 | 2.96 | 0.0198 | 3.78
